Measurements taken from ChEMBL document CHEMBL3988442, “University of Dundee, Small-Polar-MMV Screening Library” (2021).
Out of some 69,000 compounds screened, about 950 (1.4%) showed an effect of 50% or more. This is one part of a sample in which strong results are shown more often than they occur.

Tested on: Mycobacterium tuberculosis
Experiment: Cornell M. t heat shock assay; further: in the data most compounds retested in dose-response had high values
Type: functional, organism-based
Design: dose or concentration left out as unconfirmed

Compound | Percent Effect [%]
CCOC1COC2(CCN(Cc3cccc(C#N)c3)CC2)C1.O=C(O)C(F)(F)F (centres undefined) | -5.189
Cc1nn(C)c2c(=O)n(CC(=O)NCc3ccccc3Cl)ccc12 | -7.047
Cc1cccc(CN2CC[C@@H]3[C@@H]2CCN3C(=O)Cc2ccsc2)n1.O=C(O)C(F)(F)F.O=C(O)C(F)(F)F | -13.99
CN(C)CCN1CCCC12CCN(C(=O)c1ccoc1)CC2.O=C(O)C(F)(F)F.O=C(O)C(F)(F)F | -7.317
CC(NC(=O)NCCCN1CCCC1)c1nncn1C (centres undefined) | -5.961
c1ccc(CO[C@H]2C[C@@H]3CN(Cc4cccnc4)C[C@@H]3C2)cc1 | -10.82
CN(C)C(=O)c1ccc2c(c1)N(C)C(CC(=O)NCc1ccno1)CO2 (centres undefined) | 79.27
COc1c(C2CCCN2CC(=O)Nc2cc(C)no2)c(C)nn1C (centres undefined) | 8.972
COc1ccc(Cn2c(C3CCNCC3)cc3cccnc32)cc1.Cl | 2.964
COCC1CC2(CCN(c3cccc(C)n3)CC2)CN1C(C)C.O=C(O)C(F)(F)F.O=C(O)C(F)(F)F (centres undefined) | 24.58
Cn1cc(C2CC(=O)NC23CCN(C(=O)Cc2ccccn2)CC3)cn1.O=C(O)C(F)(F)F (centres undefined) | -20.75
Cc1csc(C(Cc2ccsc2)NC(=O)CN(C)Cc2cccnc2)n1.Cl (centres undefined) | -9.769
CCSCCNc1nc(-c2ccccn2)nc2c1c(C)nn2C | 102
Cc1cc2n(n1)CC(CNC1CCN(Cc3ccncc3)CC1)CN2 (centres undefined) | -16.93
CN(C)C1CCN(C(=O)c2cc(-c3ccn(C)n3)n3ccccc23)CC1.O=C(O)C(F)(F)F | 44.75
COc1ccc(CNC(=O)N2CCN(CC(O)C3CC3)CC2)cc1.Cl (centres undefined) | 14.41
Cc1nc(N)ncc1C(=O)N1CCCC(CCc2ccc(F)cc2)C1 (centres undefined) | -19.18
Cc1cnc(NS(=O)(=O)c2ccccc2)s1 | 4.612
Cc1ccc(CN2CCn3c(COc4cccnc4)cnc3C2C)o1.O=C(O)C(F)(F)F.O=C(O)C(F)(F)F (centres undefined) | 17.82
Cl.FC(F)(F)c1ccc(-c2cnc(C3CCCN3)cn2)cc1 (centres undefined) | -8.787
CCn1nc(C)c2nc(C)nc(NC3CCCC3)c21 | 69.93
Cc1cnn(CC2CCCN2CC(=O)Nc2nc(C)cs2)c1 (centres undefined) | 100.4
CC(C)NC(=O)N(Cc1cc(O)nc2ccccc12)C(C)C | -8.593
COCC(C)NC(=O)c1cn(C(C)(C)C)c2ncccc12 (centres undefined) | -8.611

Compound | Percent Effect [%]
CCN1Cc2nccn2CC(COCc2csc(C)n2)C1.O=C(O)C(F)(F)F.O=C(O)C(F)(F)F (centres undefined) | 34.39
CC1(c2ccccc2)CCCN(Cc2nnc(-c3cccnc3)o2)C1 (centres undefined) | 31.3
CC(C)CCN1C[C@H]2C[C@H](C(=O)Nc3ccccc3)[C@@H](C1)O2.O=C(O)C(F)(F)F | -19.48
CN(C)C[C@]12COC[C@H]1CN(C(=O)CCc1ccccc1)C2.O=C(O)C(F)(F)F | -31.23
CC(C)c1nc2c(n1C)CCN(Cc1cccc(OCC(N)=O)c1)C2 | -13.93
Cc1nnc2n1CCN(Cc1ncc(-c3ccc(F)cc3)o1)C2 | 77.14
CC(C)n1c2ccccc2c2c1cc(C(=O)NCCO)n2C(=O)N(C)C | 20.51
Cn1cc(-c2ncc3c(c2C(=O)O)CCN(Cc2ccccn2)C3)cn1.O=C(O)C(F)(F)F.O=C(O)C(F)(F)F | 44.96
Cc1ccc(CN2CCC3(C2)C(=O)N(CC2CC2)c2ccccc23)s1.O=C(O)C(F)(F)F (centres undefined) | 22.05
Cc1ccccc1OCC1CCCN(c2cc(N)nc(N)n2)C1 (centres undefined) | 94.51
Cc1ccc(CCNC(=O)c2cccnc2)o1 | 80.23
Cc1ccccc1N1CCN(c2ccncn2)C(C)C1 (centres undefined) | 56.56
O=C(O)C(F)(F)F.O=C1[C@H]2CN(Cc3ccco3)C[C@H]2CN1c1ccsc1 | 26.88
O=C(NCC1CC1)[C@@H]1C[C@@H]2CCN(Cc3ccoc3)C[C@@H]2O1 | -11.78
Cc1nc(COC[C@H]2CCC[C@@]23CN(C(C)C)CCO3)cs1.O=C(O)C(F)(F)F | -25.66
Cc1ccc(OCc2occc2C(=O)N2C[C@@H]3[C@@H](CN(C)C)[C@@H]3C2)cc1 | -7.572
Cl.Clc1ccc(-c2ccc(C3CNCCO3)nc2)cc1 (centres undefined) | 2.375
CCN(Cc1ccncc1)c1cc(C2CCNCC2)nc(C)n1 | -13.1
Cc1ccc(CN2C[C@@H]3CN(C(=O)c4cccn4C)C[C@@H]3C2)cc1.O=C(O)C(F)(F)F | -6.874
CSc1ccc(CNC(c2ccccc2F)c2nccn2C)cc1.Cl (centres undefined) | 112.7
COc1ccc(-c2nc(CN3CCCC(OC)C3)c(C)o2)c(F)c1 (centres undefined) | 93.73
CC(C)N(C)CC(=O)Nc1nccn1Cc1ccccc1Cl | 70.24
O=C(O)C(F)(F)F.O=C(O)C(F)(F)F.c1ccc(CO[C@@H]2CN(Cc3nccs3)[C@@H]3COC[C@@H]32)nc1 | 32.68
CCN1C(=O)C2(CCN(CCN(C)C)CC2)c2ccccc21.O=C(O)C(F)(F)F.O=C(O)C(F)(F)F | -13.81

Compound | Percent Effect [%]
CC(C)OCc1ncn2c1CN(Cc1cccs1)CCC2.O=C(O)C(F)(F)F | -1.604
CN1CCOCC2(CCCN(C(=O)c3ccc(-n4cccc4)cc3)C2)C1.O=C(O)C(F)(F)F (centres undefined) | -38
Cc1nc(C)n(CC2CCCN(CC(=O)Nc3nncs3)C2)n1 (centres undefined) | 11.86
Cc1cc(C(F)(F)F)nc(CCNC(C)Cn2nc(C)cc2C)n1 (centres undefined) | 1.181
Cc1ccc2nc(C3CCCN3Cc3csc(C)n3)[nH]c2c1 (centres undefined) | 87.71
Cc1nc(-c2cncnc2C2CCCNC2)no1.Cl.Cl (centres undefined) | -15.54
O=C(Nc1c(N2CCCC2)cccc1N1CCCC1)c1cnccn1 | 26.63
CC(C)(C)c1cc(NC(=O)CN2CCCC2Cn2cncn2)on1 (centres undefined) | 2.377
Cn1nc(CN2CCCN(C3CCCC3)CC2)c2c(Cl)cccc21 | 57.91
CN(C)c1nc2c(c(N3CCc4ccccc4C3)n1)CCNC2 | 101.7
CNC(=O)CN1CCCC12CCN(C(=O)c1ccoc1)CC2.O=C(O)C(F)(F)F | 6.336
O=C(CC1CC1)N1CC[C@H]2[C@@H]1CCC(=O)N2c1cccnc1.O=C(O)C(F)(F)F | -6.311
Cl.Cl.c1ccc2c(c1)C(NC1CCCC1)CC21CCNCC1 (centres undefined) | -6.748
CCN(CC)C(=O)CCCNC(=O)c1csc(NC2CC2)n1 | -1.337
O=S(=O)(c1ccc2c(c1)OCCO2)N1CCc2ccccc2C1 | -4.595
CCO[C@@H]1CC[C@H]2[C@H]1OCCN2Cc1ccoc1.O=C(O)C(F)(F)F | 1.857
Cc1cccc(CN2C[C@H](OCc3csc(C)n3)[C@H]3COC[C@H]32)n1.O=C(O)C(F)(F)F.O=C(O)C(F)(F)F | -14.33
CC(C)c1cc(NCC(C)N2CCCC2)n2nccc2n1 (centres undefined) | 19.07
Cc1cccc(CNC(=O)CC2CCN(Cc3ccccn3)CC2)n1 | -18.17
Cc1ccc(N2CCCC3(COCCN(c4ncccn4)C3)C2)nn1.O=C(O)C(F)(F)F (centres undefined) | -5.221
CN(C)S(=O)(=O)NCc1cccnc1Oc1ccccc1F | 7.179
CC(NC(=O)NCc1ccccc1)(C(=O)O)c1ccco1 (centres undefined) | -8.455
O=C(CCc1ccco1)Nc1cccc(S(=O)(=O)C(F)F)c1 | 70
CCc1nc(CN2CCCN(C(=O)c3cn[nH]c3CC)CC2)cs1 | 52.06

Compound | Percent Effect [%]
O=C(N[C@@H]1CN(CC2CC2)[C@@H]2CCCO[C@@H]21)c1cscn1.O=C(O)C(F)(F)F | 21.59
CCN(Cc1noc(C)n1)C(=O)CC1C(=O)NCCN1CC(C)(C)C (centres undefined) | -17.37
COCCN1CCc2c(c(COc3cccnc3)nn2C)C1.O=C(O)C(F)(F)F.O=C(O)C(F)(F)F | 5.842
O=C(N[C@@H]1CN(Cc2c[nH]nc2-c2ccccc2)C[C@H]1O)c1cc[nH]n1 | 1.707
O=C1N(Cc2ccc(F)c(F)c2)CCCC12CCN(C1CCCC1)C2 (centres undefined) | 48.94
O=C(CCc1nnc(-c2ccccc2)o1)N1CCCC1c1ccc[nH]1 (centres undefined) | -1.66
CNC(=O)CN1CCCC12CCN(C(=O)c1ccsc1)CC2.O=C(O)C(F)(F)F | -20.96
Cc1ccc(-c2nc(CN3CCc4cnc(C)nc4C3)no2)cc1 | 7.068
CCc1cc(NCCCNS(C)(=O)=O)nc(-c2ccccn2)n1 | 56.84
N#CCCN(Cc1cccnc1)C(=O)c1ccc(OCC2CC2)cc1 | 6.663
CN1[C@H]2CC[C@@H]1CN(C(=O)c1ccc(-c3ccccc3)[nH]1)CC2 | 5.823
COCCn1cncc1CN1CCC(C(C)=O)(c2ccccc2)CC1 | -3.844
O=C1C[C@H]2CC[C@@H](CN1)N2C(=O)CCc1ccccc1 | 16.33
COc1ccccc1[C@@H]1CN(Cc2cc(C(C)(C)C)[nH]n2)C[C@H]1C(=O)O | 79.87
Cc1ncc(CN2CCCN(Cc3noc(C4CC4)n3)CC2)s1 | 6.148
Cc1ccn(CCC(=O)NCc2ccco2)n1 | 6.355
Cc1ccc(CN2CC[C@H]3OCC[C@@H](C(=O)N4CCCCO4)[C@@H]3C2)o1.O=C(O)C(F)(F)F | -16.6
CCn1nc(C)c(CN(C)S(=O)(=O)c2cnn(C)c2)c1C | 0.2173
CNC(=O)c1cn2cc(-c3ccccc3Cl)n(CC3CC3)c(=O)c2n1 | 12.71
CCOCC1c2c(ncn2C)CCN1C(=O)c1ccoc1 (centres undefined) | 35.15
COCCN(C/C=C/c1ccccc1)Cc1nccs1 | 1.581
O=C(c1ccccn1)N1CCCN(Cc2nnc(C3CC3)o2)CC1 | 27.04
